# Results published in the supplement of paper PMC6555819.
# Experiments:
# Experiment in all cases: PBM binding z-score (relative to random genomic background probes); higher = stronger binding; sequences stand for … in GC…GCGATTGACAGCGTAGAATGAAGG
# [1] = system: FXR:RXRa (NR concentration 270 nM, RXRa partner concentration 90 nM)
# How it was run: (§1)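 Custom Agilent 4×180K protein-binding microarrays carried double-stranded probes. Their 34-nt variable regions held direct-repeat seeds, single-nucleotide variants, half-site ablations and random human genomic background sequences. Arrays were incubated 1 h with ligand-free nuclear receptor dimers in PBS pH 7.4, 2% milk, 0.02% Triton X-100, 1 mM DTT, 0.2 mg/mL BSA and 0.4 mg/ml salmon testes DNA. Antibodies against each partner (one per run) detected binding, and scanned fluorescence was regression-normalized. Binding z-scores use random background probes as reference.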
# [2] = system: LXRa:RXRa (NR concentration 270 nM, RXRa partner concentration 90 nM)
# How it was run: as §1
# [3] = system: LXRa homodimer (NR concentration 270 nM)
# How it was run: as §1
# [4] = system: LXRb:RXRa (NR concentration 270 nM, RXRa partner concentration 90 nM)
# How it was run: as §1
# [5] = system: LXRb homodimer (NR concentration 270 nM)
# How it was run: as §1
# [6] = system: PPARa:RXRa (NR concentration 270 nM, RXRa partner concentration 90 nM)
# How it was run: as §1
# [7] = system: PPARg:RXRa (NR concentration 180 nM, RXRa partner concentration 90 nM)
# How it was run: as §1
# [8] = system: PPARg:RXRa 270nM:90nM, anti-RXR (NR concentration 270 nM, RXRa partner concentration 90 nM)
# How it was run: as §1
# [9] = system: PPARg:RXRa 30nM:10nM, anti-RXR (NR concentration 30 nM, RXRa partner concentration 10 nM)
# How it was run: as §1
# [10] = system: PPARg:RXRa 90nM:30nM, anti-RXR (NR concentration 90 nM, RXRa partner concentration 30 nM)
# How it was run: as §1
# [11] = system: PPARg:RXRa DBDmut IVT, anti-RXR (DBD mutation: RXRa K156A/R161A, NR concentration 270 nM, RXRa partner concentration 90 nM)
# How it was run: as §1
# [12] = system: PPARg:RXRa IVT, anti-PPARg (NR concentration 270 nM, RXRa partner concentration 90 nM)
# How it was run: as §1
# [13] = system: PPARg DBDmut:RXRa IVT, anti-PPARg (DBD mutation: PPARg1 K132A/R137A, NR concentration 270 nM, RXRa partner concentration 90 nM)
# How it was run: as §1
# [14] = system: PPARg DBDmut IVT, anti-PPARg (DBD mutation: PPARg1 K132A/R137A, NR concentration 270 nM)
# How it was run: as §1
# [15] = system: PPARg homodimer (NR concentration 180 nM)
# How it was run: as §1
# [16] = system: PXR:RXRa (NR concentration 270 nM, RXRa partner concentration 90 nM)
# How it was run: as §1
# [17] = system: PXR homodimer (NR concentration 270 nM)
# How it was run: as §1
# [18] = system: RARa:RXR (NR concentration 270 nM, RXRa partner concentration 90 nM)
# How it was run: as §1
# [19] = system: RARa homodimer (NR concentration 270 nM)
# How it was run: as §1
# [20] = system: RARb:RXRa (NR concentration 270 nM, RXRa partner concentration 90 nM)
# How it was run: as §1
Sequence,PBM binding z-score [1],PBM binding z-score [2],PBM binding z-score [3],PBM binding z-score [4],PBM binding z-score [5],PBM binding z-score [6],PBM binding z-score [7],PBM binding z-score [8],PBM binding z-score [9],PBM binding z-score [10],PBM binding z-score [11],PBM binding z-score [12],PBM binding z-score [13],PBM binding z-score [14],PBM binding z-score [15],PBM binding z-score [16],PBM binding z-score [17],PBM binding z-score [18],PBM binding z-score [19],PBM binding z-score [20]
CCTCGCAGGACAGAAGGTCAGAGCTGTCCGCTTT,1.07,1.44,0.197,1.13,-0.678,1.86,-0.29,0.666,-0.929,0.0497,0.197,0.104,-2.21,-1.7,1.13,1.35,-0.203,1.84,-0.425,2.81
GCTCGGAGGACGAGGTCAGAGCTTTGTCCGTAGA,1.88,1.6,-0.0578,1.38,-1.38,2.9,0.449,1.04,-0.495,0.269,-0.0575,0.506,-0.927,-1.57,0.162,2.57,0.107,2.7,-1.37,2.92
ACAGACAGGTGATGAAGCTAACTCAGGCTATCAT,-0.132,-0.408,-0.326,-0.472,-0.446,-0.116,0.522,-0.13,-0.153,-0.11,-0.036,-0.28,0.338,0.232,0.0494,-0.231,0.283,0.275,-0.315,-0.112
AGTCAAAGTTCATCTAGGTAACGTATGATATGCT,6.72,5.89,5.49,3.77,1.5,4.97,6.95,6.52,3.52,5.74,0.872,3.88,1.48,1.76,2.9,5.12,7.63,3.93,1.68,4.95
GGTAGCAGGCCATTTGGGTCACTCAATGACGGGC,0.428,0.0822,-0.186,0.118,-0.593,1.49,0.828,0.694,-0.356,0.275,0.966,2.81,-0.125,-0.507,0.75,0.505,-0.0413,0.741,-0.36,1.75
GATACAGGATCAGCTAGAGGCCAGAGTATGGAAA,-0.162,-0.497,-0.55,-0.727,-1.05,-0.383,0.505,-0.286,0.0459,0.0181,-1.08,-0.432,-0.311,-0.748,-0.609,-0.395,-0.577,-0.16,-0.552,0.184
CCAGACAGTTGAGAAGGTAACTCAGCCTCGATTA,0.18,0.172,0.398,0.125,0.336,0.142,0.175,-0.218,0.0704,0.0662,0.0699,-0.312,0.611,-0.051,1.22,0.00076,0.294,0.392,1.27,0.189
CCTCCAAGGTCAATGCTAGGTCAGTGAAAGCATT,6.43,5.53,2.29,4.51,1.02,5.22,3.95,4.93,1.2,3.28,3.02,3.34,-0.0903,-0.621,4.19,4.52,1.09,5.43,1.36,5.22
ATCGAAAGGTCTTGAGGTGAGTATACAGAAAGGC,0.305,0.206,-0.36,0.394,-0.0662,1.68,1.15,0.897,0.286,0.647,-0.431,1.56,0.61,0.602,0.325,0.409,-0.368,1.43,0.103,2.13
CCTAGAAGGCCAGGGTCACTCAAGCATTTCGCTT,2.51,1.79,-0.266,2.02,-0.312,3.12,0.628,1.35,-0.294,0.786,0.376,0.709,-1.14,-1.39,1.89,2.81,0.284,3.21,1.23,3.06
ACTAGCAAGCCAAGGGTCACTCAAGATTAGTCCG,2.21,2.75,0.27,2.66,-0.201,3.53,3.39,4.44,2.1,4.11,-0.0877,1.46,-0.235,-0.0767,1.68,3.01,0.0127,3.79,0.419,3.11
TCTAGTTGGTCACGGTGGTCACACACGACGGGTA,-0.0806,0.249,-0.00168,0.395,0.0154,1,1.15,2.15,3.17,2.47,2.21,3.35,1.54,0.923,0.94,0.537,-0.191,0.741,-0.155,1.93
ACCGACAGGTGATGAAGGTAACTCAGGCTATCAT,-0.0834,-0.243,-0.257,-0.498,-0.393,0.179,0.492,-0.102,-0.173,-0.00846,0.339,0.157,0.484,0.654,0.0692,-0.165,-0.395,0.291,0.18,0.0834
AGTCAAAGTCCAGGACGAGGTAACGTAAAGCACG,-0.263,-0.424,-0.518,-0.388,-0.767,0.01,0.733,-0.294,-0.119,-0.153,-0.362,-0.000589,0.282,0.0417,-0.362,-0.248,-0.347,-0.00617,-0.392,0.916
CGAAATAGGTCATTGACAGGACAGTGAATAGTAA,6.1,5.06,1.3,3.58,0.828,5.64,6.83,6.73,4.21,6.12,7.51,7.87,3.54,2.18,3.02,3.03,0.444,4.06,1.24,4.3
AGAACGAGGGCTATGAGTTGATAGCACGGGTGGC,-0.355,-0.47,-0.658,-0.828,-0.486,-0.335,0.792,0.00243,-0.297,0.151,0.434,-0.14,-0.172,-1.35,-0.607,-0.351,0.0434,-0.584,0.201,-0.0296
ATATGTAGATTATCGGGTCATTCAGTTTGCGCAT,2.14,2.5,1.98,2.47,0.87,2.81,1.63,1.77,0.662,1.31,2.57,2.72,1.49,1.26,1.63,3.39,6.51,2.84,0.767,1.85
ATCGAAAGGTCGACGAGCTGAGTATACACCGTTT,4.14,3.16,0.028,2.59,0.389,4.22,2.33,2.87,1.17,1.72,0.472,1.18,0.525,1.06,0.589,2.22,-0.245,2.78,0.204,3.72
TTACCGAGGTGAAGGTCGTTGATCCCTCTGTAGA,2.23,2.18,-0.314,1.71,-0.388,2.95,3.07,3.81,1.61,3,1.78,3.4,0.416,0.34,0.505,1.72,0.178,1.84,-0.539,2.11
CCGAGTAGGTCATGGGGCATTCAGGCAACGGTGA,4.82,3.04,0.422,2.42,-0.503,4.92,8.14,7.29,6.6,7.69,5.78,6.73,0.331,-0.486,2.5,2.15,-0.103,3.58,0.815,3.78
CCTACTGGGCCAAAAAGGTCATTGAAGCCGATAA,3.74,4.35,2.77,4.22,0.158,4.79,3.38,4.24,1.31,3.47,3.62,3.97,-0.352,-0.851,3.29,4.73,3.09,5.39,1.5,4.06
CGTCCAAGGTCAAGGTCAGAGAAAGAGACTCGAA,7.9,5.84,0.844,4.67,0.838,5.99,6.4,6.27,2.49,5.02,4.02,4.66,0.309,-0.449,3.52,4.81,1.27,5.48,2.01,5.62
GGAACGAGGGCAAAGTTGAAAGCATCTGTCGACG,2.18,1.34,-0.458,1.26,-0.325,4.91,8.72,8.04,7.29,8.83,4.35,5.08,-0.45,-0.356,0.811,2.03,0.337,2.95,-0.362,2.7
CCTTACGGGTCACGAGGTTATAGTACGACGAGCG,6.36,4.81,0.561,4.06,0.224,6.09,7.25,6.66,3.38,5.43,4.32,5.17,1.09,0.529,2.24,4.61,0.539,6.16,1.16,4.59
TCTCGGAGGACACGAAAGGTCAGAGCGCGACATC,3.05,4.07,2.95,3.16,-0.239,3.64,1.36,2.96,2.26,2.66,1.45,1.17,-0.212,-0.0951,3.06,4.27,0.685,4.73,1.1,4.27
TGTCAAAGTTCAAAGGTAACGTACGTATCCACAC,7.21,6.37,4.32,4.74,1.52,5.75,8.65,7.29,4.86,7.11,0.385,4.52,2.01,1.18,3.53,5.63,3,6.3,1.11,4.92
ATCTCTAGGTAAAGATAGTTCAGAGAATGCAAAT,0.206,3.56,0.259,0.69,0.411,0.663,0.843,0.494,0.309,0.609,1.37,1.42,0.582,1.54,0.983,0.864,0.342,0.707,0.924,0.573
TCATATAGTTAATACAGGTGAAAGTCGGCATCTA,1.36,1.88,0.641,1.3,0.448,1.8,1.13,2.41,4.54,3.7,2.82,1.74,1.53,1.48,1.32,1.05,0.721,1.59,2.34,0.914
